Screening data: PubChem, National Center for Advancing Translational Sciences (NCATS)
Rows were chosen to be rich in hits. Some 6.6% of all compounds tested hit in one or more screens of this group.
KB-3-1 tox: qHTS assay for MDR1-selective chemotherapeutics: Primary screen using the parental adenocarcinoma cell KB-3-1; 400,000 compounds, 1.4% hits; AID 1347075, 2019; Potency, µM (top dose mostly 46.1 µM), most hits filed as cytotoxic; KB-3-1 viability, CellTiter-Glo ATP luminescence, 72 h; further: on the % scale 0 is the no-effect control and ±100 the full control effect; nearly all actives have a fitted effect of over 60% in size
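KB-3-1 parental drug-naive adenocarcinoma cells in DMEM/10% FBS, incubated 72 h at 37 C with pin-transferred compounds across a concentration series. Viability by CellTiter-Glo luminescence; concentration-response curves fitted after normalization.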
SW480 rereplic: A quantitative high throughput screen for small molecules that induce DNA re-replication in SW480 colon adenocarcinoma cells; SW480 DNA re-replication, Hoechst DNA content imaging, 48 h; Potency, µM (doses to about 46.1 µM), for the others: at the highest dose re-replication activation, most hits filed as activators; 340,000 compounds, 1.8% hits; AID 624297, 2012; further: % of control where 0% means no effect; nearly all actives have a fitted effect of over 55% in size
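Cells (250 per well) received 23 nL compound or DMSO by pin tool and were kept 48 hr at 37 C, 5% CO2. Nuclei were then stained with Hoechst for 40 min and scanned for DNA content.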
PTAP TSG101 blk: qHTS Assay for Iinhibitors of HIV-1 Budding by Blocking the Interaction of PTAP/TSG101; Tumor susceptibility gene 101 protein (Homo sapiens), Q99816; Fluorescence polarization, FITC-PTAP peptide / Tsg101 binding; Potency, µM (series often up to 115 µM), without a hit: top-dose activity change, negative = inhibition, usual class: inhibitors; 340,000 tested, under 10 active; AID 493005, 2010; active means well fitted inhibition curve with a large enough effect in the main read-out, with a control signal flat, not every such curve was filed as active; inconclusive means small, poorly fitted or top-dose-only effect, or effect the other way, or a change in a side signal; inactive means no such curve, though single readings can be large or run the other way; further: % of control where 0% means no effect
Target sequence (Q99816 whole entry, looked up): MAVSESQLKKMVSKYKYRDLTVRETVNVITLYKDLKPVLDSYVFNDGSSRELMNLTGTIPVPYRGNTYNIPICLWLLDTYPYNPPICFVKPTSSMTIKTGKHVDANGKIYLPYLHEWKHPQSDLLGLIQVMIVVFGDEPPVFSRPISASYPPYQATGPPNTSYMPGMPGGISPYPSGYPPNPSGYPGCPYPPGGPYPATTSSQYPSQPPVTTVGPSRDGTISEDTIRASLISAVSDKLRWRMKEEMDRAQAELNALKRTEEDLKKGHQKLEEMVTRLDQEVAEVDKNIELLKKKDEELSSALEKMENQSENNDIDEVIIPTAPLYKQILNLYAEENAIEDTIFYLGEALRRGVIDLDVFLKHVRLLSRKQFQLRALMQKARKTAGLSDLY
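Compounds were pin-transferred onto Tsg101 binding domain (10 uM final) in HEPES pH 7.5 buffer, then FITC-PTAP peptide was added at 50 nM final. After 20 min at RT, polarization reported peptide displacement across a qHTS concentration series.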
KB-V1 cytotox: qHTS assay for MDR1-selective chemotherapeutics: Primary screen using the drug-selected MDR subline cells KB-V1. KB-V1 MDR cells viability, CellTiter-Glo, 72 h. Potency, µM (series often up to 46.1 µM), hits mostly cytotoxic. 400,000 compounds, 3.4% hits. AID 1347076, 2019; further: on the % scale 0 is the no-effect control and ±100 the full control effect; nearly all actives have a fitted effect of over 60% in size
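Potencies derive from concentration-effect curves fitted to normalized luminescence (CellTiter-Glo) of KB-V1 cells treated for 72 h at 37 degrees C in phenol-red-free DMEM containing 10% FBS.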
RGS4 inhibitor: Inhibitors of Regulator of G Protein Signaling (RGS) 4: qHTS; Regulator of G-protein signaling 4 (Homo sapiens), P49798; Transcreener GDP fluorescence polarization, RGS4-accelerated GTP hydrolysis; AID 504845, 2011; 390,000 compounds, 0.039% hits; Potency, µM (highest dose often 114 µM), for inactives: at the top dose activity change, negative = inhibition, actives largely listed as inhibitors; further: on the % scale 0 is the no-effect control and ±100 the full control effect; nearly all actives have a fitted effect of over 75% in size
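MLSMR compounds (23 nl, pin-transferred) preincubated 10 min at room temperature with a 500nM (2x) first reagent, then RGS4 at 900nM (2x) plus Transcreener GDP mix added; fluorescence polarization (620/688 nm) read before and after 90 min at 30 °C.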
MCF10A rerep: A quantitative high throughput screen for small molecules that induce DNA re-replication in MCF 10a normal breast cells; MCF 10A DNA re-replication, Hoechst nuclear intensity, 48 h; Potency, µM (doses to about 46.1 µM), for the others: at the highest dose activity, positive = re-replication, hits mostly activators; 350,000 compounds, 2.9% hits; further: % of control where 0% means no effect; nearly all actives have a fitted effect of over 50% in size
* hit, by the source's call; i = inactive; ? = inconclusive; / = no result given; [ ] = remark or other dose. Unless noted, the call rests on the fitted dose curve; in most records, active means well fitted curve in the direction sought with a large enough effect; inconclusive means small, poorly fitted or top-dose-only effect, or another doubt; inactive means no such curve, though single readings can be large; an effect the other way counts as inactive or inconclusive. Potency means the concentration at half of the fitted maximal effect.

SMILES	KB-3-1 tox	SW480 rereplic	PTAP TSG101 blk	KB-V1 cytotox	RGS4 inhibitor	MCF10A rerep
Cc1cc(/C=C2\SC(=S)N(C)C2=O)c(C)n1-c1ccc(O)cc1	?	?	-3.3%	?	-0.4%[11.4 µM]	?
COc1ccc(/C=N/NC(=O)c2cc3c(OC)ccc(OC)c3[nH]2)cc1O	2.91µM*	?	0.0%	9.2µM*	-9.8%	?
COc1ccc(N2CCN(C(=O)C3CCN(S(=O)(=O)c4cn(C)cn4)CC3)CC2)cc1	/	/	/	/	3.7%	/
COc1ccc(C2CC(c3ccccc3)Oc3cc(C)cc(C)c32)cc1 (stereo not given)	/	/	/	/	7.1%	/
CC1(C)CC(N2CCCC2)=CC(=[N+]2CCCC2)C1	18.4µM*	-0.5%	-4.9%	i	-6.2%[11.4 µM]	-2.3%
O=c1c2c(-c3ccccc3)csc2nc2c3ccccc3c(NCCN3CCOCC3)nn12	i	?	-3.3%	20.6µM*	-34.0%	9.2µM*
O=C1Cc2cc(S(=O)(=O)N3CCN(c4ccc([N+](=O)[O-])cc4)CC3)ccc2N1	i	/	/	i	/	/
CN1C(=O)c2ccccc2Sc2ccc(NC(=O)N3CCN(c4ccccc4F)CC3)cc21	i	/	/	i	-15.0%	/
O=C(c1cccnc1)N1CCN(Cc2cccc(F)c2)CC1	i	?	-1.1%	i	-10.7%	?
CC1CCn2c(nc3cc(C(=O)NCc4ccccc4)ccc32)C1 (stereo not given)	/	/	/	/	-10.4%	/
O=C(COc1ccccc1)Nc1cccc(-c2nc3cc4ccccc4cc3[nH]2)c1	?	?	-6.3%	9.2µM*	-7.4%	14.6µM*
CCCCN(CC(=O)NCc1ccc(Cl)cc1)S(=O)(=O)c1ccc2c(c1)OCCO2	i	-2.3%	1.2%	11.6µM*	5.0%	?
OCc1ccc(O)c2ncccc12	?	16.4µM*	-2.4%	?	2.0%	?
CCOc1ccc(CN(C)CC(=O)Nc2ccc([N+](=O)[O-])cc2Cl)cc1	i	4.2%	-0.3%	16.4µM*	6.1%	8.0%
CC(=O)c1cccc(CN2CCC(CO)(CCOc3ccccc3)CC2)c1	i	-65.2%	-2.2%	i	3.6%	?
Cc1ccc(C)c(Nc2nn3c(=O)c4ccc(C(=O)NCc5cccs5)cc4nc3s2)c1	/	/	/	/	-48.3%	/
CC1CN(c2nc3c(c(=O)n(Cc4ccc(Cl)cc4)c(=O)n3C)n2C)CC(C)O1 (stereo not given)	?	-4.9%	-1.0%	23.1µM*	37.1%	20.5%
CCc1ccc(NC(=O)CN(C)S(=O)(=O)c2ccc3c(c2)c(=O)n(C)c(=O)n3C)cc1	i	/	/	i	-4.9%	/
Cc1cc(/C=N/n2c(COc3ccccc3C)nc3ccccc3c2=O)c(O)c([N+](=O)[O-])c1	i	13µM*	0.8%	i	-20.5%	10.0%
COc1ccc([N+](=O)[O-])cc1NC(=O)Cc1ccc(C)cc1	i	-1.9%	-2.3%	i	-30.7%	6.1%
O=S(=O)(c1ccc(Oc2ncnc3scc(-c4ccccc4)c23)cc1)N1CCOCC1	?	10.2%	-2.0%	?	-20.8%[11.4 µM]	20.6µM*
Cn1cccc1-c1cc2n(n1)CCC(=O)N2CC(=O)Nc1ccc(F)cc1Cl	i	/	/	i	0.4%	/
